From PubChem BioAssay AID1942 (Johns Hopkins Ion Channel Center, 2009) come the findings set out here.

About 580 (24%) of roughly 2,400 compounds were called active. Only a sample is shown. Values without a mark were called inactive.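 The calls were made as follows: active = activity change at or above the mean plus 3 SD of buffer wells without dofetilide, per plate; inactive = the rest.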

Chain of Potassium voltage-gated channel subfamily KQT member 2 (Rattus norvegicus) (O88943 whole entry, looked up): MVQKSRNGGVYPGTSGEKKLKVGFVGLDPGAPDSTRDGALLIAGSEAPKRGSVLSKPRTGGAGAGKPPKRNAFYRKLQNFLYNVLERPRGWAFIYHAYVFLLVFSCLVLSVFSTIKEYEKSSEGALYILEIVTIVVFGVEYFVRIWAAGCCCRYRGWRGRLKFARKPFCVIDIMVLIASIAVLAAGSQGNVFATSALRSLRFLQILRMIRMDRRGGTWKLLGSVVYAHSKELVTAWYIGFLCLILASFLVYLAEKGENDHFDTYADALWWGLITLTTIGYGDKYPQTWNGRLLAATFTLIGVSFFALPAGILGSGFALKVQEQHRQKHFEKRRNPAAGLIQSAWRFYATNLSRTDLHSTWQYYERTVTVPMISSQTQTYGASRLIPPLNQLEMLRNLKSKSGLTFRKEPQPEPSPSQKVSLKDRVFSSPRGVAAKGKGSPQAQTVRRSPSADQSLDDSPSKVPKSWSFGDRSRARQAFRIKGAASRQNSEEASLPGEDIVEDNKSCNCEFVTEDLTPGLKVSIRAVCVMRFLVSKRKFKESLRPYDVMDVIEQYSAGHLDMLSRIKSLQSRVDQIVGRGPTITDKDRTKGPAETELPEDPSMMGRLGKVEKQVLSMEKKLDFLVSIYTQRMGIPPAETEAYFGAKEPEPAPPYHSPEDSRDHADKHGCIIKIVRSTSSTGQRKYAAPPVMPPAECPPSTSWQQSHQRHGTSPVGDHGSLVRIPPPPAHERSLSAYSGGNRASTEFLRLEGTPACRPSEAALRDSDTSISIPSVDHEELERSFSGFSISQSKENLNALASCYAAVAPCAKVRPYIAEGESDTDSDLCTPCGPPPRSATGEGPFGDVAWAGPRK

The assay addresses Potassium voltage-gated channel subfamily KQT member 2 (Rattus norvegicus) (UniProt O88943). The assay can be described thus: KCNQ2 potentiation in CHO cells – cell-based, FluxOR thallium flux, counter-screen for hERG block protector project, confirmation (AID 1942).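 Also: normalized value minus buffer-control mean plus three SD of buffer wells.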 The conditions noted are these: FluxOR thallium flux fluorescence, at 10 µM, hits give high values. For orientation: Counterscreens check selectivity or assay interference.
As for `CSC(=S)N/N=C(\C)c1ccccc1`, the activity change, less the hit threshold was 42.3% (active).
To `CCC(NS(=O)(=O)c1ccc(OC)cc1)C(=O)O` (centres undefined) belongs -16.1%; to `CCC(=O)Nc1nnc(-c2ccccn2)o1`, -22.5%; to `CC1CCN(C(=O)CSc2nnc(CNC(=O)c3ccco3)o2)CC1`, -12.8%.
As to `O=C1OC(/C=C/c2ccccc2)=NC/1=C/c1ccco1`, the activity change, less the hit threshold was -29%.
To `CC(NC(=O)c1ccc(F)cc1)c1ccc2c(c1)CCCC2` (centres undefined) belongs 26.1% (active); to `CCOC(=O)C1=C(O)c2ccccc2C(=O)/C1=C\c1ccc(CC)cc1`, -1.8%.
For `NC(=O)Cn1nnc(-c2ccc(CN3CCCCC3)cc2)n1`, the activity change, less the hit threshold is -14.8%.
To `COc1ccc(C(=O)CSc2nnc3ccc(-c4ccccn4)nn23)cc1` belongs -17.4%; to `COc1ccc(NC(=O)C(=O)NNC(=O)c2cccs2)c(OC)c1`, 30.8% (active).
In the case of `O=C(COC(=O)C1C2CC3OC(=O)C1C3C2)Nc1ccc(Cl)cc1` (centres undefined), the activity change, less the hit threshold is -17.9%.
Take `Cc1cc(NC(C)C)n2c(nc3ccccc32)c1C#N`: the activity change, less the hit threshold was -21.5%.
To `CC(=O)Nc1ccc2nc(NC(=O)c3ccc([N+](=O)[O-])o3)sc2c1` belongs -16.8%.
To `Cc1ccc(Cn2nnc3c(=O)n(CC(=O)N4CCCc5ccccc54)cnc32)cc1` belongs -14.8%; to `CCOC(=O)c1c(N2C(=O)Nc3ccccc3N2O)n[nH]c1-c1cccc(Cl)c1`, -9.4%; to `C=CCn1c(SCC(=O)Nc2cccc(C)c2)nnc1-c1cnccn1`, -26.8%.
With `CCc1ccc(S(=O)(=O)NC(=S)NC2CCCCC2)cc1`, the activity change, less the hit threshold is 52.3% (active).
Turning to `CN1C(=O)/C(=N\OC(=O)c2cccc3ccccc23)c2ccccc21`, the activity change, less the hit threshold is -9.4%.
As to `O=C(O)Cc1cc(I)c(Oc2ccc(O)c(I)c2)c(I)c1`, the activity change, less the hit threshold is 93.7% (active).
To `CCCOc1ccc(OC(=O)c2ccc(Br)o2)cc1` belongs 6.3% (active); to `Cc1cccc(-n2cc(-c3ccccc3)[nH]c2=S)c1`, -16.2%.
With `O=C1c2ccccc2C(=O)N1Cc1nc2ccccc2c(=O)n1CCCn1ccnc1`, the activity change, less the hit threshold was -20.6%.
Regarding `CCn1ncc(Cl)c1C(=O)NC(=S)Nc1ccccc1Br`, the activity change, less the hit threshold was 29.9% (active).
`O=C(CSc1nc2ccc(NC(=O)c3ccccc3C(=O)O)cc2s1)Nc1c(Cl)cccc1Cl`: the activity change, less the hit threshold is -7.3%.
On to `O=C(NCc1ccco1)c1ccc(OCC2CCCO2)cc1` (centres undefined), for which the activity change, less the hit threshold is -26.4%.
To `O=C(NCCCN1CCCC1=O)c1ccc(OC(F)(F)F)cc1` belongs -19.5%; to `CCOC(=O)C1=NN(C(=O)c2ccccc2)C(O)(c2ccc(C)cc2)C1` (centres undefined), 2.6% (active); to `COc1ccc(Br)cc1CNc1ccccc1`, -21.6%.
As for `CC(C)CCNC(=O)CCc1nnc(Cc2c[nH]c3ccccc23)o1`, the activity change, less the hit threshold is -15.1%.
The same measure for `CC(C)C(=O)N(c1ccc(F)cc1)C1C=CS(=O)(=O)C1` (centres undefined): -12.6%; for `CCC(=O)N(CC)c1nc(-c2ccc(OC)cc2)cs1`: 30.9% (active).
In the case of `C/C(=N\NC(=O)c1cc2ccccc2cc1O)c1ccc(C)o1`, the activity change, less the hit threshold is 30.2% (active).
The same measure for `Cn1cc(CCC(=O)N2CCCC(Nc3ccc(F)cc3)C2)cn1` (centres undefined): -23.8%; for `Cc1ccc(C)c(NC(=S)NC(=O)c2cncc(Br)c2)c1`: -2.9%; for `Cc1ccc(NC(=O)CN2C(=O)S/C(=C/c3ccc(-c4cc(C(=O)O)ccc4C)o3)C2=O)cc1C`: -24.7%.
Turning to `O=S(=O)(c1ccc(F)c(F)c1)N1CCN(c2ncccn2)CC1`, the activity change, less the hit threshold was -26%.
Regarding `CCc1cc(=O)[nH]c(SCc2ccc(C)cc2)n1`, the activity change, less the hit threshold is -15.8%.
Turning to `Cn1cc([N+](=O)[O-])c(C(=O)N/N=C\c2c[nH]c3ccccc23)n1`, the activity change, less the hit threshold is -15.5%.
To `CC1CCCCC1NC(=S)NC(=O)c1sc2ccccc2c1Cl` (centres undefined) belongs -10%; to `CCOc1ccc(Nc2ccc([N+](=O)[O-])c3nonc23)cc1`, -4.2%.
Turning to `Cc1c(C(=O)NN2CCN(C)CC2)cccc1[N+](=O)[O-]`, the activity change, less the hit threshold is -11.1%.
As to `Cc1cnc(NC(=O)CN2CCN(c3ccccc3F)CC2)s1`, the activity change, less the hit threshold was -16.9%.
To `COc1ccc(S(=O)(=O)N2CCN(C(=O)CNC(=O)c3ccc4c(c3)OCO4)CC2)cc1` belongs -12.9%; to `COc1ccc(N2CCN(C(=S)Nc3cccc(OC)c3)CC2)cc1`, -8.3%.
With `CCOc1ccc2[nH]c(=O)c(CN(Cc3ccc(C)cc3)C(=O)N3CCCC3)cc2c1`, the activity change, less the hit threshold is -12.4%.
On to `Cc1cccc(NC(=S)NC(=O)c2ccc(Br)o2)c1`, for which the activity change, less the hit threshold was 46.1% (active).
The same measure for `O=C(NC(=S)Nc1ccccc1)c1cc(-c2ccccc2)nc2ccccc12`: -5.5%; for `CN(C(=O)c1cnccn1)c1nnc(-c2cnccn2)s1`: -25.3%.
The same measure for `COc1ccc(NC(=O)C(=O)NNC(=O)c2ccc(Cl)cc2Cl)cc1`: -7.7%; for `O=C(O)Cc1ccc(NC(=O)C2CC=CCC2C(=O)O)cc1` (centres undefined): -17.7%.
For `CCCCNC(=O)c1onc(CSc2nc3ccccc3[nH]2)c1C(=O)NCCCC`, the activity change, less the hit threshold is -19%.
`C=C(C)CNC(=S)Nc1nc2c(cc1C(=O)OCC)CCCC2`: the activity change, less the hit threshold was -9.5%.
The same measure for `O=C1NCC(=O)N2C(c3ccccc3)c3[nH]c4ccccc4c3C[C@@H]12` (some centres undefined): -11.9%.
To `COc1ccc(CCn2c(S)nc3ccccc3c2=O)cc1` belongs -6.5%.
To `Fc1cccc2sc(Nc3nnc(-c4ccco4)o3)nc12` belongs 25.3% (active).
For `Nc1nnc(SCC(=O)OCc2ccc(F)cc2)s1`, the activity change, less the hit threshold is -16.7%.
The same measure for `Cc1cc(C)n(-c2nc(NCCCN(C)C)c3c4c(sc3n2)CCCC4)n1`: -15.9%.
The same measure for `COc1cc(OC)cc(C(=O)NC(=S)N(Cc2ccccc2)C(C)C)c1`: 31.3% (active); for `COC(=O)CNC(=S)NC(=O)c1ccc(C(C)(C)C)cc1`: -13%.
To `Cn1c(O)c(N=NC(=S)Nc2ccccc2F)c2cc(S(=O)(=O)N3CCOCC3)ccc21` belongs -19.7%; to `COc1ccc2nc(N=Nc3c(O)ccc4ccccc34)sc2c1`, -4.3%.
Consider `Cc1ccc(NC(=O)CN2C(=O)S/C(=C\c3cccn3-c3cccc(C(=O)O)c3)C2=O)c(C)c1`, for which the activity change, less the hit threshold is -17.1%.
The same measure for `COc1ccc(CCNC(=O)c2cc3ccccc3oc2=O)cc1`: -29%; for `Cc1nc2ccccc2n1-c1ccccc1`: -4.2%; for `COc1ccccc1C(=O)COC(=O)c1ccc(-n2cnnn2)cc1`: -14.7%.
As to `Cc1ccc2[nH]c(=O)c(C(c3nnnn3C3CCCC3)N3CCCc4ccccc43)cc2c1` (centres undefined), the activity change, less the hit threshold is 13.3% (active).
As to `Cc1cc(C(=O)N/N=C/c2ccc(O)c([N+](=O)[O-])c2)n[nH]1`, the activity change, less the hit threshold was -19.6%.
To `CCCCCCC1CCC(C(=O)N2CCOCC2)CC1` (centres undefined) belongs 5.9% (active); to `CCC1(C)Cc2c(sc3[nH]c(=S)n(Cc4ccccc4)c(=O)c23)CO1` (centres undefined), 48.6% (active); to `Cc1ccc(-n2ncc3c(SCC(=O)NNC(=O)c4ccco4)ncnc32)cc1`, 4.4% (active).
To `O=C(O)Cn1cc(CN2CCOCC2)c2ccccc21` belongs -20.4%; to `O=C(NC(=S)Nc1ccccc1F)c1ccc(Br)o1`, 59.7% (active).
To `C=CCn1c(SCC(=O)NCC2CCCO2)nnc1-c1ccccc1` (centres undefined) belongs -13%.
Regarding `COc1ccc(OC)c(S(=O)(=O)Nc2ccc(O)c3ccccc23)c1`, the activity change, less the hit threshold is -22.3%.
The same measure for `CCOC(=O)c1ccc(NC(=O)Cn2nnc(-c3ccccc3)n2)cc1`: -26.4%.
Consider `CC1CCCC(NC(=S)NC(=O)c2cncc(Br)c2)C1C` (centres undefined), for which the activity change, less the hit threshold is -12%.
In the case of `Cc1ccc(Nc2nc(C)cs2)cc1`, the activity change, less the hit threshold was -9.5%.
As for `Cc1cccc(NC(=O)CN2C(=O)S/C(=C\c3ccc(-c4cccc(C(=O)O)c4C)o3)C2=O)c1`, the activity change, less the hit threshold was -15.3%.
To `CCCOc1ccc(C2NC(=S)NC(c3ccccc3)=C2C(=O)Nc2ccc(C)cc2)cc1OC` (centres undefined) belongs -6.2%.
The same measure for `Cc1c(N2C(=O)/C(=C\c3ccccc3O)SC2=S)c(=O)n(-c2ccccc2)n1C`: 68.6% (active); for `COC(=O)c1c(N2C(=O)CC(Sc3ncccc3C(=O)O)C2=O)sc(C)c1C` (centres undefined): -12.9%; for `S=c1nn[nH]n1C12CC3CC(CC(C3)C1)C2`: 21.6% (active).
To `CN(C)S(=O)(=O)c1cc(NC2CC(=O)N(c3ccc(F)cc3)C2=O)ccc1Cl` (centres undefined) belongs -7.3%.
Turning to `COc1cc(CNn2nnnc2N)ccc1OCC(=O)NC(C)(C)C`, the activity change, less the hit threshold is -20%.
`COc1ccccc1C(=O)NNC(=O)C(=O)NC(C)(C)C`: the activity change, less the hit threshold is 16.8% (active).
The same measure for `Cc1cc(C)c2nc(NC(=O)CN3C(=O)NC4(CCCC4)C3=O)sc2c1`: -9%; for `Cc1ccc(C(=O)Nc2nc3ccccc3c(=O)s2)cc1`: -1.3%; for `COc1ccc(-c2nc(=S)c3ccc4ccccc4c3[nH]2)cc1`: 51.5% (active).
The same measure for `O=C(NNC(=S)NC(=O)c1sc2ccccc2c1Cl)c1ccc(Cl)cc1`: 11.1% (active); for `O=C(COC(=O)c1cccs1)NCCN1C(=O)CSC1=O`: -22%; for `CCOC(=O)C(=CNc1cccc(C)n1)C(=O)OCC`: -11.8%.
In the case of `COc1ccc(CN2CCn3ncc(C(=O)Nc4ccccc4)c3C2=O)cc1`, the activity change, less the hit threshold is -13.1%.
`OC(CNCC(c1ccc(Cl)cc1Cl)c1c[nH]c2ccccc12)c1ccccc1` (centres undefined): the activity change, less the hit threshold was -43.4%.
Consider `O=C(NC(=S)Nc1nc2c(s1)CSc1ccccc1-2)c1ccccc1`, for which the activity change, less the hit threshold was -2.4%.
Take `O=C(CSc1nnc(SCc2ccccc2)s1)N/N=C/c1ccc(Cl)cc1Cl`: the activity change, less the hit threshold is -22.9%.
To `CCC(=O)Nc1ccc(C(=O)NNC(=O)c2cc([N+](=O)[O-])cc([N+](=O)[O-])c2)cc1` belongs -17.8%; to `CN(C)CCCN=C(NO)c1ccc(Cl)cc1Cl`, -14.9%.
The same measure for `Cc1ccc(C(C)NC(=S)NC2CCCCC2)cc1C` (centres undefined): 46.1% (active).
To `CCCCOC(=S)NC(=O)c1sc2ccccc2c1Cl` belongs 71.2% (active).
